Drawing on PubChem BioAssay (EPA / NIEHS), this text covers AC50 and outcome for 15 compounds.

Read-out in assay [1]: xenobiotic metabolism (CYP1A1), CYP1A1 (gene 1543)
Briefly: CLD_CYP1A1_6hr: CellzDirect (CLD) Gene Expression Assay for xenobiotic metabolism (CYP1A1) at 6 hours (AID 2283661).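 For AC50: potency for transcript induction above DMSO vehicle baseline.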 The gist of the method:
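Read-out 6 h post-dose: qNPA chemiluminescent quantitation of transcript induction against 0.2% DMSO. Cells were cultured primary human hepatocytes from two separate donor preparations; phase-contrast morphology annotated apparent cytotoxicity.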

Assay [2] in a line: Tanguay_ZF_120hpf_TR_legacy: (Legacy) Oregon State University Tanguay Lab 120 Hour Post-fertilization zebrafish Assay for Touch Response (AID 2283667). In a few lines: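 Binary touch-response endpoint in larvae at 120 hpf after static waterborne exposure from embryo stage (28°C, 0.64% DMSO vehicle, 5 uM trimethyltin chloride as positive control); embryos dead at 24 or 120 hpf excluded; fitted as gain versus DMSO.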

Read-out in assay [3]: glucuronosyltransferase (UGT1A1), UGT1A1 (gene 54658)
Briefly: CLD_UGT1A1_6hr: CellzDirect (CLD) Gene Expression Assay for glucuronosyltransferase (UGT1A1) at 6 hours (AID 2283672). In a few lines: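 UGT1A1 mRNA induction, read by quantitative nuclease protection assay, 6 h after dosing primary human hepatocytes (two donors, 0.2% DMSO vehicle). Gain of signal fitted relative to vehicle.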

Read-out in assay [4]: Cytochrome P450 2B6 (Homo sapiens) (UniProt P20813)
Briefly: CLD_CYP2B6_6hr: CellzDirect (CLD) Gene Expression Assay for xenobiotic metabolism (CYP2B6) at 6 hours (AID 2283677).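 Note: actives raise CYP2B6 transcript above DMSO baseline so AC50 marks an inducer.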 In a few lines:
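CYP2B6 transcript levels, read by chemiluminescent qNPA, were fitted for increase versus DMSO baseline; cultured human liver hepatocytes from two donor preparations were harvested 6 h after exposure to test chemicals at multiple concentrations.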

A short description of assay [5]: CCTE_Padilla_ZF_144hpf_TERATOSCORE: (Legacy) CCTE's 144 Hour Post-fertilization zebrafish Assay Teratoscore, Padilla Lab (AID 2283679; active = hit-call score of the fitted dose curve at least 0.9, where 1 is the maximum; inactive = score below 0.9;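 for AC50: zebrafish embryos with chorions exposed by immersion from 6-8 hpf to 5 dpf with daily renewal; teratogenicity score from eye scoring of death hatching and malformations at 144 hpf; higher score means more developmental defects relative to DMSO baseline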). In a few lines:
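Larvae scored by eye at 144 hpf for death, hatching and malformations after a day in clean Hanks'. Before that, daily-renewed exposure at 80 uM (0.4% DMSO, 26C) from roughly 6-8 hpf through 5 dpf, 4 embryos per chemical.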

Read-out in assay [6]: HMG-CoA synthase (HMGCS2), HMGCS2 (gene 3158)
Put plainly: CLD_HMGCS2_6hr: CellzDirect (CLD) Gene Expression Assay for HMG-CoA synthase (HMGCS2) at 6 hours (AID 2283682).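 Note: actives raise HMGCS2 transcript above the 0.2% DMSO vehicle baseline.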 The gist of the method: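 HMGCS2 transcript induction read by quantitative nuclease protection with chemiluminescence, 6 h after dosing of primary human hepatocytes. Baseline was 0.2% DMSO vehicle; phase-contrast morphology gave a yes/no cytotoxicity annotation.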

Assay [7] concerns Thyroperoxidase (TPO), gene 54314. Put plainly: CCTE_Simmons_AUR_rTPO: CCTE's Amplex UltraRed Assay for Thyroperoxidase (TPO) Inhibition, Simmons Lab (AID 2283662).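 For AC50: potency for loss of signal meaning inhibition of peroxidase activity.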 The gist of the method: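 Rat thyroid microsomes (5 ug protein) were incubated with test compound (8 concentrations, 5 nM–87.5 uM final, 0.5% DMSO), 25 uM Amplex UltraRed and 300 uM H2O2 in 200 mM phosphate buffer for 30 min at 37C in the dark; fluorescence read at 544/590 nm.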

Read-out in assay [8]: Glyceraldehyde-3-phosphate dehydrogenase (Homo sapiens) (UniProt P04406)
Put plainly: CLD_GAPDH_6hr: CellzDirect (CLD) Gene Expression Assay for Baseline Control (Glyceraldehyde 3-phosphate dehydrogenase) at 6 hours (AID 2283681).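 Note: active means increased signal relative to DMSO vehicle.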 In a few lines: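 GAPDH baseline-control readout from qNPA (S1 nuclease digestion, probe hybridization, chemiluminescence) in lysates of cultured human hepatocytes harvested 6 h post-dosing. Chemicals tested at multiple concentrations versus 0.2% DMSO vehicle; microscopy-based cytotoxicity flagged yes/no.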

Read-out in assay [9]: ABC Transporter (ABCB1), ABCB1 (gene 5243)
Briefly: CLD_ABCB1_6hr: CellzDirect (CLD) Gene Expression Assay for ABC Transporter (ABCB1) at 6 hours (AID 2283659).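 Note: hits raise ABCB1 transcript above the DMSO vehicle baseline.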 The gist of the method: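 ABCB1 transcript measured by quantitative nuclease protection assay, chemiluminescent read-out, 6 h after dosing human hepatocyte cultures (0.2% DMSO vehicle, daily redosing). Activity fitted as increase over DMSO baseline; cytotoxicity flagged by phase-contrast morphology.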

Read-out in assay [10]: sulfotransferase (SULT2A), SULT2A1 (gene 6822)
Briefly: CLD_SULT2A_6hr: CellzDirect (CLD) Gene Expression Assay for sulfotransferase (SULT2A) at 6 hours (AID 2283669).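 Note: hits raise transcript level above the DMSO vehicle baseline.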 In a few lines: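 Measured 6 h after dosing, SULT2A1 mRNA in human hepatocyte lysates was quantified by S1 nuclease protection with chemiluminescent detection. Increases fitted against 0.2% DMSO vehicle baseline; phase-contrast cytotoxicity recorded yes/no.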

Assay [11] is described as follows: CLD_ACTIN_6hr: CellzDirect (CLD) Gene Expression Assay for Baseline Control (Actin) at 6 hours (AID 2283676).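 Note: active means increased actin mRNA relative to DMSO vehicle.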 In a few lines: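 Baseline actin transcript level measured by qNPA (S1 nuclease protection, chemiluminescence) in human hepatocyte cultures 6 h after chemical exposure; 0.2% DMSO vehicle as reference, cytotoxicity noted from morphology.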
Read-out in assay [12]: ABC Transporter (ABCB11), ABCB11 (gene 8647)
Briefly: CLD_ABCB11_6hr: CellzDirect (CLD) Gene Expression Assay for ABC Transporter (ABCB11) at 6 hours (AID 2283675).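 Note: hits raise ABCB11 mRNA level so AC50 marks induction.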 The gist of the method: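 Read-out was ABCB11 mRNA gain of signal by quantitative nuclease protection assay, relative to 0.2% DMSO vehicle, 6 h post-dose. Cells were primary human hepatocytes from two donors, treated across multiple concentrations; phase-contrast cytotoxicity noted yes/no.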

Read-out in assay [13]: Broad substrate specificity ATP-binding cassette transporter ABCG2 (Homo sapiens) (UniProt Q9UNQ0)
Briefly: CLD_ABCG2_6hr: CellzDirect (CLD) Gene Expression Assay for ABC Transporter (ABCG2) at 6 hours (AID 2283660). In a few lines: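 ABCG2 mRNA induction measured by qNPA chemiluminescence in human primary hepatocyte cultures, 6 h post-dose. Chemicals tested at several concentrations against a 0.2% DMSO vehicle; positive-direction fit relative to DMSO.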

Read-out in assay [14]: xenobiotic metabolism (CYP1A2), CYP1A2 (gene 1544)
Briefly: CLD_CYP1A2_6hr: CellzDirect (CLD) Gene Expression Assay for xenobiotic metabolism (CYP1A2) at 6 hours (AID 2283663).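 For AC50: potency is for induction meaning a rise in mRNA above DMSO.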 In a few lines: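 mRNA levels quantified by quantitative nuclease protection assay with chemiluminescence, 6 h after dosing human primary hepatocyte cultures (two donors) across several concentrations, vehicle 0.2% DMSO. Induction fitted upward versus DMSO; phase-contrast cytotoxicity annotated.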

Read-out in assay [15]: alkyl and aryl transferase (GSTA2), GSTA2 (gene 2939)
Briefly: CLD_GSTA2_6hr: CellzDirect (CLD) Gene Expression Assay for alkyl and aryl transferase (GSTA2) at 6 hours (AID 2283666). The gist of the method:
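GSTA2 transcript induction at 6 h, quantified by nuclease protection (qNPA) with chemiluminescent detection, in human liver primary hepatocytes exposed to several compound concentrations with 0.2% DMSO as baseline; phase-contrast morphology annotated apparent cytotoxicity.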

Read-out in assay [16]: xenobiotic metabolism (CYP1A1), CYP1A1 (gene 1543)
Briefly: CLD_CYP1A1_24hr: CellzDirect (CLD) Gene Expression Assay for xenobiotic metabolism (CYP1A1) at 24 hours (AID 2283673). The gist of the method:
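Transcript levels were read at 24 h by qNPA chemiluminescence in human liver primary cells. Cells got daily fresh dosing at multiple concentrations (vehicle 0.2% DMSO). Induction fitted upward against DMSO; phase-contrast cytotoxicity annotated.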

Read-out in assay [17]: Cytochrome P450 3A4 (Homo sapiens) (UniProt P08684)
Put plainly: CLD_CYP3A4_6hr: CellzDirect (CLD) Gene Expression Assay for xenobiotic metabolism (CYP3A4) at 6 hours (AID 2283680). In a few lines:
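CYP3A4 mRNA induction, 6 h after dosing of cultured primary human hepatocytes from two donors, read by quantitative nuclease protection (qNPA, chemiluminescence). Vehicle 0.2% DMSO as baseline; morphology-based cytotoxicity annotated yes/no.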

Inconclusive results are not listed. Activity calls are given as the source filed them. Rule for the calls, unless noted: active = hit-call score of the fitted dose curve at least 0.9, where 1 is the maximum; inconclusive = response in the unintended direction; inactive = score below 0.9.

Glyceraldehyde-3-phosphate dehydrogenase (Homo sapiens), sequence (P04406 whole entry, looked up): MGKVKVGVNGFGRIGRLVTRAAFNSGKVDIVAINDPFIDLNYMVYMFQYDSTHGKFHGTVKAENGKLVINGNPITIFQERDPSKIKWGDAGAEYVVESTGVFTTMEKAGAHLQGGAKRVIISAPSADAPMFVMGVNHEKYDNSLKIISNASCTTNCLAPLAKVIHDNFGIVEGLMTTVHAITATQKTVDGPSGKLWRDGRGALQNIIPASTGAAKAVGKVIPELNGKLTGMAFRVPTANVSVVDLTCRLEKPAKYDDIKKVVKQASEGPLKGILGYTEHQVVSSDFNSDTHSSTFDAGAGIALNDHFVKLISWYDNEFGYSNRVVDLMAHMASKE
Broad substrate specificity ATP-binding cassette transporter ABCG2 (Homo sapiens), sequence (Q9UNQ0 whole entry, looked up): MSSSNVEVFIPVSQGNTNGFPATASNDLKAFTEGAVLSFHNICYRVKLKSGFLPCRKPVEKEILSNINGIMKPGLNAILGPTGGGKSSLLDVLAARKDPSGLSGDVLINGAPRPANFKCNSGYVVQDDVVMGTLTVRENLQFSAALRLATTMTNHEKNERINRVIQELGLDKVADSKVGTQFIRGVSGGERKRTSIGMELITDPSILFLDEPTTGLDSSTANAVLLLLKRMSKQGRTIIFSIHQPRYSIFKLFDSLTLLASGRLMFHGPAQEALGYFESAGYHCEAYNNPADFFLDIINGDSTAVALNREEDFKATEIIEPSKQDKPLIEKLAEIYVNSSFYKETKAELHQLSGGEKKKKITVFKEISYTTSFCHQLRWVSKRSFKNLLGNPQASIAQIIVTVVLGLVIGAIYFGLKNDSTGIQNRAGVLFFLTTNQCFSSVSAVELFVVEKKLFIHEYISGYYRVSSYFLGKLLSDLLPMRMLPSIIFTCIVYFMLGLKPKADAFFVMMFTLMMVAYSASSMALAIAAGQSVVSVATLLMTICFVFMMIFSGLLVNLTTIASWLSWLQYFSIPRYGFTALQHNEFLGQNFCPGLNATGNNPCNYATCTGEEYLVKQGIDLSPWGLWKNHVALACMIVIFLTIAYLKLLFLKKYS
Cytochrome P450 3A4 (Homo sapiens), sequence (P08684 whole entry, looked up): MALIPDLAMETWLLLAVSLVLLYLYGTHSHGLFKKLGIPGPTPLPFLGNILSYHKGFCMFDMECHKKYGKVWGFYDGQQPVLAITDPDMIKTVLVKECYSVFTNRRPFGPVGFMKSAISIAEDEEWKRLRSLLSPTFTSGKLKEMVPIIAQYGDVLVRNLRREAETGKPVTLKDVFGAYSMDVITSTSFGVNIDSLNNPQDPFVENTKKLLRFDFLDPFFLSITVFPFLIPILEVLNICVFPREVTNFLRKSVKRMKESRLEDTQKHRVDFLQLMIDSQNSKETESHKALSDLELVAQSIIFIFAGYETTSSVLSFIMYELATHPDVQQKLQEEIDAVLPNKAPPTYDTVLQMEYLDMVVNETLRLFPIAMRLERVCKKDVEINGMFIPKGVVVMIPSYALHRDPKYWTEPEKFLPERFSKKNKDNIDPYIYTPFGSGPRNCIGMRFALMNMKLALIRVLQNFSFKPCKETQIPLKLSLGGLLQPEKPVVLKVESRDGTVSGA

What is called AC50 is the concentration giving half of the maximal activity seen. With `N#Cc1c[nH]cc1-c1cccc2c1OC(F)(F)O2`, the AC50 in assay [1] was 0.9 µM (active); in [4] it was 5.4 µM (active); in assay [5], 4.19 µM (active). Besides, the compound was classed as inactive in assay [2], in assay [3] and in assay [6].

Consider `CCNC(=O)NC(=O)C(C#N)=NOC`, for which the outcome in [1], in assay [2], in assay [3], in [8] and in assay [6] was inactive. The AC50 was 41.2 µM (active) in [7] and 33.1 µM (active) in [5].

On to `COP(=S)(OC)Oc1ccc([N+](=O)[O-])c(C)c1`, for which the compound was called inactive in [9], in [2], in assay [10], in assay [3] and in assay [8]. Also, the AC50 in assay [1] was 1.22 µM (active); in assay [7], 5.57 µM (active); in assay [4], 1.46 µM (active); in [5], 50 µM (active).

`CC1(C)C(C(=O)OC(C#N)c2cccc(Oc3ccccc3)c2)C1(C)C` (stereo not drawn): the outcome in assay [9], in assay [1], in assay [2], in assay [3], in assay [11] and in assay [6] was inactive. In addition, the AC50 in assay [5] is 1.44 µM (active).

For `COc1cc(OC)nc(NC(=O)NS(=O)(=O)c2ncccc2OCC(F)(F)F)n1`, the compound was called inactive in assay [2], in [10], in assay [12], in assay [11], in assay [5] and in assay [6].

Turning to `CN/C(=N\[N+](=O)[O-])NCc1cnc(Cl)s1`, the result in assay [2] and in assay [5] was inactive.

Turning to `COCc1cnc(C2=NC(C)(C(C)C)C(=O)N2)c(C(=O)O)c1` (stereo not drawn), the result in assay [9], in [13], in assay [2], in assay [3] and in assay [8] was inactive. In [5], the AC50 is 5.5 µM (active).

For the compound `CCNP(=S)(OC)O/C(C)=C/C(=O)OC(C)C` (stereo not drawn), the result in assay [9], in assay [7], in assay [2], in [3], in assay [8] and in assay [6] was inactive. Also, the AC50 in assay [1] is 3.37 µM (active); in assay [5], 40.6 µM (active).

For the compound `COC(=O)N(C(=O)N1CO[C@@]2(C(=O)OC)Cc3cc(Cl)ccc3C2=N1)c1ccc(OC(F)(F)F)cc1`, the outcome in assay [9], in assay [15], in assay [2], in [3] and in [8] was inactive. Moreover, the AC50 in assay [1] is 2.46 µM (active); in assay [14], 0.449 µM (active); in [16], 1.86 µM (active); in assay [4], 2.09 µM (active); in [5], 1.57 µM (active).

For the compound `O=C(O)c1c(Cl)ccc2cc(Cl)cnc12`, the result in assay [9], in assay [1], in assay [14], in assay [2], in [3] and in [16] was inactive. Also, the compound was classed as inactive in assay [5] and in assay [8].

For `Cc1cc(C)nc(Nc2ccccc2)n1`, the AC50 in assay [1] was 3.97 µM (active); in [14], 3.97 µM (active); in [16], 7.59 µM (active); in assay [4], 0.994 µM (active). For the same compound, the call in assay [2], in assay [3] and in [5] was inactive.

Regarding `Clc1nc(Cl)nc(Nc2ccccc2Cl)n1`, the call in assay [13], in [1], in assay [2], in assay [3], in assay [16] and in assay [8] was inactive. For the same compound, the results for the AC50 in assay [7] and in assay [5] were 6.29 µM (active) and 52 µM (active), respectively.

For the compound `COC(=O)c1c(C(F)F)nc(C(F)(F)F)c(C2=NCCS2)c1CC(C)C`, the result in [9], in [3] and in [17] was inactive. In addition, the AC50 is 1.91 µM (active) in assay [1] and 51.4 µM (active) in assay [5].

With `CC(C)=CC1C(C(=O)OCc2coc(Cc3ccccc3)c2)C1(C)C` (stereo not drawn), the compound was called inactive in assay [9], in assay [1], in assay [2] and in [3]. Besides, the AC50 in [7] was 26.8 µM (active); in [4], 7.48 µM (active); in assay [5], 1.71 µM (active).

On to `CC(C)N1C(=O)c2ccccc2NS1(=O)=O`, for which the call in [9], in assay [1], in assay [2], in assay [3], in assay [5] and in assay [8] was inactive. The concentration at half-maximal activity (AC50) in assay [6] is 0.00735 µM (active).
